Results reported in PubChem BioAssay.
Records with an inconclusive call do not appear. The source made the active and inactive calls.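 The calls were made as follows, unless noted: active = normalized viability below 100% at a tested concentration; inactive = the rest.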

What was measured:
[1] = viability loss in pontine glioma line – cell-based, SU-DIPG-XIII, MIPE4.0, CellTiter-Glo, qHTS, dose response (AID 1347061; cut-off not given, nearly all actives have AC50 up to about 37 µM;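 also: cells exposed to compound for 48 hours before readout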); conditions: CellTiter-Glo ATP luminescence
[2] = viability loss in pontine glioma line – cell-based, JHH-DIPG-1, MIPE4.0, CellTiter-Glo, qHTS, dose response (AID 1347062; cut-off not given, nearly all actives have AC50 up to about 27 µM;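 as to AC50: cells exposed to compound for two days before readout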); conditions: JHH-DIPG-1 viability, CellTiter-Glo ATP luminescence
[3] = viability loss in pontine glioma line – cell-based, SU-DIPG-IV, MIPE4.0, CellTiter-Glo, qHTS, dose response (AID 1347063; cut-off not given, nearly all actives have AC50 up to about 30 µM;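 also: compound exposure lasted 48 hours before the viability readout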); conditions: CellTiter-Glo ATP luminescence
[4] = viability loss in pontine glioma line – cell-based, SU-DIPG-XIII, MIPE5.0, CellTiter-Glo, qHTS, dose response (AID 1347064; cut-off not given, nearly all actives have AC50 up to about 23 µM;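 as to AC50: cells exposed to compound for 48 hours before the viability read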); conditions: CellTiter-Glo ATP luminescence
[5] = viability loss in pontine glioma line – cell-based, SU-DIPG-XXV, MIPE5.0, CellTiter-Glo, qHTS, dose response (AID 1347065; cut-off not given, nearly all actives have AC50 up to about 26 µM;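 also: cells exposed to compound for 48 hours before ATP readout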); conditions: CellTiter-Glo ATP luminescence
[6] = growth inhibition of DIPG cells – cell-based, MIPE4.0 library, CellTiter-Glo luminescence, qHTS (AID 1347066; cut-off not given, nearly all actives have AC50 up to about 30 µM;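 also: cells exposed to compound for 48 hours before readout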); conditions: SU-DIPG-VI viability, CellTiter-Glo ATP luminescence
[7] = JHH-DIPG-1 glioma cell viability, MIPE5.0 library, CellTiter-Glo luminescence, qHTS (AID 1347067; cut-off not given, nearly all actives have AC50 up to about 26 µM;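 also: cells exposed to compound for 48 hours before readout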); conditions: JHH-DIPG-1 glioma viability, CellTiter-Glo ATP luminescence
[8] = growth inhibition of DIPG cells – cell-based, MIPE5.0 library, qHTS (AID 1347068; cut-off not given, nearly all actives have IC50 up to about 30 µM;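 as to IC50: cells exposed to compound for 48 hours before viability readout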); conditions: SU-DIPG-XXV viability
[9] = viability loss with induced miR-34 in A549 – imaging, A549 dox-inducible miR-34, nuclei and caspase counts, primary screen (AID 1347080;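 active = compounds whose cell count with miR-34 switched on is under 0.7 times the count with it off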); conditions: A549 miR-34 inducible, Hoechst nuclei count, 48 h
[10] = MELAS cybrid and Rieske KO viability enhancers – cell-based, MELAS cybrids, Rieske KO mouse fibroblasts, CellTiter-Glo, primary screen (AID 1508586;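 active = mean z-score across replicates of 1.96 or higher in either the MELAS or the Rieske mutant cell line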;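 also: z relative to plate mean and SD of compound and empty wells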); conditions: low glucose
[11] = drug combination growth inhibition, ovarian cancer – cell-based, oncology-focused library, rucaparib conditional, profiling panel (AID 1508598); conditions: patient-derived ovarian cancer cells, CellTiter-Glo viability, 144 h, stronger effect = lower value

SMILES: O=C(NCC1CCOCC1)c1cnc(Nc2ccc(Cl)cc2Cl)nc1C(F)(F)F
- outcome [1]: inactive
- AC50 [2]: 18.7 µM (active)
- AC50 [3]: 10.5 µM (active)
- outcome [4]: inactive
- outcome [5]: inactive
- outcome [6]: inactive
- outcome [7]: inactive
- outcome [8]: inactive
- fold change ([9]; stronger effect = lower value, cell number ratio, induced over uninduced): 0.931 (inactive)
- fold change ([9]; measured here: relative caspase fold change +Dox/-Dox): 1.15
- cell count ([9]; measured here: total cells with miR-34 induction, stronger effect = lower value): 8190
- cell count ([9]; measured here: total cells without miR-34 induction): 8790
- z-score ([10]; MELAS cybrid survival, CellTiter-Glo 48 h, stronger effect = higher value): -0.266 (inactive)
- z-score ([10]; Rieske KO mouse fibroblast survival, CellTiter-Glo 72 h): -0.797

SMILES: CO[C@H]1CCC(O[C@H]2C[C@H]([C@]3(C)CC[C@]4(C[C@H](O)[C@@H](C)[C@@H]([C@@H](C)/C=C(\C)C(=O)[C@H](C)C[C@H](C)C(=O)O)O4)O3)O[C@]3(O[C@@H]([C@H]4O[C@@](O)(CO)[C@H](C)C[C@@H]4C)C[C@@H]3C)[C@@H]2C)O[C@@H]1C (stereo partly drawn)
- AC50 [1]: 3.32 µM (active)
- AC50 [2]: 1.48 µM (active)
- AC50 [4]: 1.66 µM (active)
- AC50 [5]: 0.742 µM (active)
- AC50 [6]: 0.526 µM (active)
- AC50 [7]: 0.742 µM (active)
- IC50 [8]: 0.934 µM (active)

SMILES: C[C@@H]1[C@H](O)[C@@H](C)C=CC=CCCC=CC=CC=CC=C[C@H](O[C@H]2O[C@@H](C)[C@H](O)[C@@H](N)[C@H]2O)CC2O[C@](O)(C[C@@H](O)[C@H](O)CC[C@@H](O)C[C@@H](O)C[C@@H](O)CC(=O)O[C@H]1C)C[C@H](O)[C@H]2C(=O)O
- outcome [1]: inactive
- outcome [2]: inactive
- outcome [3]: inactive
- outcome [6]: inactive

SMILES: CNC(=O)c1ccc(N2C(=S)N(c3ccc(C#N)c(C(F)(F)F)c3)C(=O)C23CCC3)cc1F
- outcome [1]: inactive
- AC50 [2]: 10.5 µM (active)
- AC50 [3]: 9.35 µM (active)
- outcome [6]: inactive
- outcome [8]: inactive

SMILES: CC(C)(C)[C@]1(O)C[C@@H]2OC(=O)C[C@@]23C(=O)O[C@@H]2OC(=O)[C@H](O)C213 (stereo partly drawn)
- outcome [1]: inactive
- outcome [2]: inactive
- outcome [3]: inactive
- outcome [6]: inactive

SMILES: CCC(=O)OC1CCC2C3CCC4=CC(=O)CC[C@@]4(C)C3CC[C@]12C (stereo partly drawn)
- outcome [2]: inactive
- outcome [3]: inactive
- outcome [6]: inactive

SMILES: C[C@H]([C@H](O)CCC(C)(C)O)[C@H]1CC[C@@]2(O)C3=CC(=O)[C@@H]4C[C@@H](O)[C@@H](O)C[C@]4(C)[C@H]3CC[C@]12C
- outcome [1]: inactive
- outcome [2]: inactive
- outcome [3]: inactive
- outcome [6]: inactive

SMILES: CCNC(=O)C[C@@H]1N=C(c2ccc(Cl)cc2)c2cc(OC)ccc2-n2c(C)nnc21
- AC50 [2]: 7.43 µM (active)
- outcome [6]: inactive
- outcome [7]: inactive
- outcome [8]: inactive

SMILES: C=C[C@H]1CN2CCC1C[C@H]2[C@H](O)c1ccnc2ccccc12 (stereo partly drawn)
- AC50 [2]: 20.9 µM (active)
- outcome [6]: inactive

SMILES: Cc1c(N)nc([C@H](CC(N)=O)NC[C@@H](N)C(N)=O)nc1C(=O)N[C@H](C(=O)N[C@@H](C)[C@H](O)[C@@H](C)C(=O)N[C@@H](C(=O)NCCc1nc(-c2nc(C(=O)NCCC[S+](C)C)cs2)cs1)[C@@H](C)O)C(O[C@H]1O[C@H](CO)[C@H](O)[C@@H](O)[C@H]1O[C@H]1O[C@H](CO)[C@@H](O)[C@H](OC(N)=O)[C@@H]1O)c1cnc[nH]1 (stereo partly drawn)
- outcome [1]: inactive
- outcome [2]: inactive
- AC50 [3]: 1.87 µM (active)
- outcome [4]: inactive
- outcome [6]: inactive
- outcome [7]: inactive
- outcome [8]: inactive
- viability ([11]; at 0.000305 µM, OCI-C5x cells, with rucaparib 10 µM, 100% = cells with rucaparib alone): 106% (inactive)
- viability ([11]; at 0.000305 µM, OCI-C5x cells, without rucaparib): 102% (inactive)
- viability ([11]; at 0.000305 µM, OCI-P5x cells, with rucaparib 20 µM, 100% = cells with rucaparib alone): 109% (inactive)
- viability ([11]; at 0.000305 µM, OCI-P5x cells, without rucaparib): 102% (inactive)
- viability ([11]; at 0.00122 µM, OCI-C5x cells, with rucaparib 10 µM, 100% = cells with rucaparib alone): 109% (inactive)
- viability ([11]; at 0.00122 µM, OCI-C5x cells, without rucaparib): 107% (inactive)
- viability ([11]; at 0.00122 µM, OCI-P5x cells, with rucaparib 20 µM, 100% = cells with rucaparib alone): 106% (inactive)
- viability ([11]; at 0.00122 µM, OCI-P5x cells, without rucaparib): 97.2% (active)
- viability ([11]; at 0.00488 µM, OCI-C5x cells, with rucaparib 10 µM, 100% = cells with rucaparib alone): 120% (inactive)
- viability ([11]; at 0.00488 µM, OCI-C5x cells, without rucaparib): 100% (inactive)
- viability ([11]; at 0.00488 µM, OCI-P5x cells, with rucaparib 20 µM, 100% = cells with rucaparib alone): 96% (active)
- viability ([11]; at 0.00488 µM, OCI-P5x cells, without rucaparib): 94.3% (active)
- viability ([11]; at 0.0195 µM, OCI-C5x cells, with rucaparib 10 µM, 100% = cells with rucaparib alone): 104% (inactive)
- viability ([11]; at 0.0195 µM, OCI-C5x cells, without rucaparib): 90.7% (active)
- viability ([11]; at 0.0195 µM, OCI-P5x cells, with rucaparib 20 µM, 100% = cells with rucaparib alone): 88.2% (active)
- viability ([11]; at 0.0195 µM, OCI-P5x cells, without rucaparib): 84.4% (active)
- viability ([11]; at 0.0781 µM, OCI-C5x cells, with rucaparib 10 µM, 100% = cells with rucaparib alone): 103% (inactive)
- viability ([11]; at 0.0781 µM, OCI-C5x cells, without rucaparib): 95% (active)
- viability ([11]; at 0.0781 µM, OCI-P5x cells, with rucaparib 20 µM, 100% = cells with rucaparib alone): 94.6% (active)
- viability ([11]; at 0.0781 µM, OCI-P5x cells, without rucaparib): 85.9% (active)
- viability ([11]; at 0.313 µM, OCI-C5x cells, with rucaparib 10 µM, 100% = cells with rucaparib alone): 86.7% (active)
- viability ([11]; at 0.313 µM, OCI-C5x cells, without rucaparib): 84.5% (active)
- viability ([11]; at 0.313 µM, OCI-P5x cells, with rucaparib 20 µM, 100% = cells with rucaparib alone): 76.8% (active)
- viability ([11]; at 0.313 µM, OCI-P5x cells, without rucaparib): 57.6% (active)
- viability ([11]; at 1.25 µM, OCI-C5x cells, with rucaparib 10 µM, 100% = cells with rucaparib alone): 74.8% (active)
- viability ([11]; at 1.25 µM, OCI-C5x cells, without rucaparib): 69.9% (active)
- viability ([11]; at 1.25 µM, OCI-P5x cells, with rucaparib 20 µM, 100% = cells with rucaparib alone): 62.8% (active)
- viability ([11]; at 1.25 µM, OCI-P5x cells, without rucaparib): 39.3% (active)
- viability ([11]; at 5 µM, OCI-C5x cells, with rucaparib 10 µM, 100% = cells with rucaparib alone): 53.8% (active)
- viability ([11]; at 5 µM, OCI-C5x cells, without rucaparib): 47.2% (active)
- viability ([11]; at 5 µM, OCI-P5x cells, with rucaparib 20 µM, 100% = cells with rucaparib alone): 39.6% (active)
- viability ([11]; at 5 µM, OCI-P5x cells, without rucaparib): 21.3% (active)

SMILES: C[C@]12CC[C@H]3[C@@H](CCC4=CC(=O)CC[C@@H]43)[C@@H]1CC[C@@H]2OC(=O)CCc1ccccc1
- outcome [1]: inactive
- outcome [2]: inactive
- outcome [3]: inactive
- outcome [6]: inactive
- outcome [8]: inactive

SMILES: CC[C@@H]1[C@@H](C)O[C@@](O)([C@@H](C)[C@H](O)[C@H](C)[C@H]2OC(=O)/C=C/C=C/[C@H](C)[C@@H]([C@@H](C)[C@@H](O)[C@H](C)[C@@]3(O)C[C@@H](O[C@H]4C[C@H](O)[C@H](O)[C@H](C)O4)[C@H](CC)[C@@H](C)O3)OC(=O)/C=C/C=C/[C@@H]2C)C[C@H]1O[C@H]1C[C@H](O)[C@H](O)[C@H](C)O1
- AC50 [2]: 0.59 µM (active)
- AC50 [3]: 0.743 µM (active)
- AC50 [6]: 0.469 µM (active)

SMILES: O=C(N[C@@H](COc1ccc2[nH]c(=O)[nH]c2c1)c1ccccc1)c1cccn(Cc2ccc(F)c(F)c2)c1=O
- outcome [1]: inactive
- outcome [4]: inactive
- AC50 [5]: 18.6 µM (active)
- AC50 [7]: 16.6 µM (active)
- outcome [8]: inactive

SMILES: CC(C)N[C@@H]1CCn2c(=O)[nH]c3cccc(c32)[C@H]1O
- AC50 [1]: 7.43 µM (active)
- AC50 [2]: 14.8 µM (active)
- AC50 [3]: 0.743 µM (active)
- AC50 [6]: 23.5 µM (active)
